Assay results: PubChem BioAssay AID1159580 (chemical genetic matrix, 2015)
The whole screen tested about 5,500 compounds, of which about 2,000 (36%) were called active. Not shown: some 18% with an inconclusive outcome. No stated cut-off is given here; in the data, active means normalized growth mostly below about 0.91 (no sharp cut-off); inconclusive means no clear call, values can overlap the other calls; inactive means mostly above about 0.92. The list shows a part of the results.

Assay: chemical genetic growth profiling, strain panel (AID 1159580);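 further: tested at 20 µM; growth read once vehicle control cultures reached saturation at 30 °C; 1 = growth at the plate median or of vehicle wells; lower values mean less growth of the strain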
Details: growth OD
[1] = S. cerevisiae deletion strains, locus YMR263W, strain SAP30, active compounds read low
[2] = S. cerevisiae deletion strains, locus YMR307W, strain GAS1, active compounds read low
[3] = S. cerevisiae deletion strains, locus YNL153C, strain GIM3, active compounds read low
[4] = S. cerevisiae deletion strains, locus YPL055C, strain LGE1, active compounds read low
[5] = S. cerevisiae deletion strains, locus YPL241C, strain CIN2, active compounds read low

Measured: normalized growth

CCCn1c(=O)c2[nH]c(-c3ccc(OCC(=O)Nc4ccc(C#N)cc4)cc3)nc2n(CCC)c1=O
inactive: S. cerevisiae deletion strains, locus YAL040C, strain CLN3, active compounds read low 0.979 | S. cerevisiae deletion strains, locus YCL061C, strain MRC1 (second series), active compounds read low 0.998 | S. cerevisiae deletion strains, locus YDR363W, strain ESC2, active compounds read low 1.02 | S. cerevisiae deletion strains, locus YER002W, strain NOP16, active compounds read low 1 | S. cerevisiae deletion strains, locus YGR229C, strain SMI1, active compounds read low 0.995 | [1] 0.982 | [2] 1.02 | [3] 1.01 | S. cerevisiae deletion strains, locus YNL175C, strain NOP13, active compounds read low 0.994 | S. cerevisiae deletion strains, locus YNL197C, strain WHI3, active compounds read low 0.978 | S. cerevisiae deletion strains, locus YNL224C, strain SQS1, active compounds read low 0.992 | S. cerevisiae deletion strains, locus YOR083W, strain WHI5 (second series), active compounds read low 0.992 | [4] 0.998 | [5] 0.973

CCc1ccccc1NC(C)=O
inactive: S. cerevisiae deletion strains, locus YAL013W, strain DEP1, active compounds read low 1.04 | S. cerevisiae deletion strains, locus YBR229C, strain ROT2, active compounds read low 1 | S. cerevisiae deletion strains, locus YDL101C, strain DUN1, active compounds read low 1.01 | S. cerevisiae deletion strains, locus YDR150W, strain NUM1, active compounds read low 1.01 | S. cerevisiae deletion strains, locus YEL061C, strain CIN8, active compounds read low 1.02 | S. cerevisiae deletion strains, locus YGR078C, strain PAC10, active compounds read low 1 | S. cerevisiae deletion strains, locus YHR030C, strain SLT2, active compounds read low 1.08 | S. cerevisiae deletion strains, locus YHR087W, strain rtc3, active compounds read low 1.01 | S. cerevisiae deletion strains, locus YJL187C, strain SWE1, active compounds read low 1 | S. cerevisiae deletion strains, locus YJR043C, strain POL32, active compounds read low 0.995 | S. cerevisiae deletion strains, locus YJR075W, strain HOC1, active compounds read low 0.997 | S. cerevisiae deletion strains, locus YLR039C, strain RIC1, active compounds read low 0.992 | S. cerevisiae deletion strains, locus YLR058C, strain SHM2 (second series), active compounds read low 0.997 | S. cerevisiae deletion strains, locus YLR085C, strain ARP6, active compounds read low 1.01 | S. cerevisiae deletion strains, locus YLR262C, strain YPT6, active compounds read low 1.06 | S. cerevisiae deletion strains, locus YML094W, strain GIM5, active compounds read low 1.03 | S. cerevisiae deletion strains, locus YMR219W, strain ESC1, active compounds read low 1.01 | [1] 0.998 | [2] 0.972 | [3] 1.01 | S. cerevisiae deletion strains, locus YNL298W, strain CLA4 (second series), active compounds read low 1.03 | S. cerevisiae deletion strains, locus YNL322C, strain KRE1, active compounds read low 0.993 | S. cerevisiae deletion strains, locus YNR030W, strain Alg12, active compounds read low 1.03 | [4] 0.901 | [5] 1.01 | S. cerevisiae deletion strains, locus YPR135W, strain CTF4, active compounds read low 1.24 | S. cerevisiae strains, strain wild type, active compounds read low 0.985
